Measurements from PubChem BioAssay (NCATS).
Where “and” joins values, the source holds several entries; their conditions need not be identical. Equal values may be shown once. Records with an inconclusive call do not appear. Calls of active or inactive are those of the source. Unless noted, calls follow the shape of the dose curve; as a rule, active = well fitted curve in the direction sought with a large enough effect; inconclusive = small, poorly fitted or top-dose-only effect, or another doubt; inactive = no such curve, though single readings can be large; an effect the other way counts as inactive or inconclusive. Bridge positions count the residues as written; N and C are the ends. Square brackets hold non-standard residues; d marks the D form. Peptide text beside a SMILES is read from it. * marks the point of attachment. Octanoyl(6-Me) = CCC(C)CCCCC(=O)*; Dab = NCC[CH](N)C(=O)O

Tests used:
[1] = target: Mitogen-activated protein kinase 10 (Mus musculus) (UniProt Q61831); assay: JNK3 AlphaScreen Assay (AID 530; active = well fitted curve in either direction with a large enough effect, not every such curve was filed as active;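 also: kinase came from lysate of stimulated human HepG2 cells; signal reports phosphorylation of biotinylated GST-cJun 1-79 at Ser73 with 10 µM ATP; % is scaled to controls: 0 for no effect and ±100 for the full control effect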)
Summary of the method: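 Kinase buffer: 20 mM Tris-HCl pH 7.6, 10 mM MgCl2, 1 mM DTT, 0.1 mM Na3VO4, 0.01% Tween-20; ATP 10 uM. Substrate biotin-GST-cJun(1-79), enzyme from activated HepG2 lysates. Detection by Ser73 phospho-antibody AlphaScreen.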

[2] = target: Peroxisome proliferator-activated receptor delta (Homo sapiens) (UniProt Q03181); assay: qHTS assay for small molecule antagonists of peroxisome proliferator-activated receptor delta signaling (AID 588535; active = well fitted inhibition curve with a large enough effect in the signal ratio, with a control signal flat, not every such curve was filed as active; the % refers to the signal ratio)
Chain of Peroxisome proliferator-activated receptor delta (Homo sapiens) (Q03181 whole entry, looked up): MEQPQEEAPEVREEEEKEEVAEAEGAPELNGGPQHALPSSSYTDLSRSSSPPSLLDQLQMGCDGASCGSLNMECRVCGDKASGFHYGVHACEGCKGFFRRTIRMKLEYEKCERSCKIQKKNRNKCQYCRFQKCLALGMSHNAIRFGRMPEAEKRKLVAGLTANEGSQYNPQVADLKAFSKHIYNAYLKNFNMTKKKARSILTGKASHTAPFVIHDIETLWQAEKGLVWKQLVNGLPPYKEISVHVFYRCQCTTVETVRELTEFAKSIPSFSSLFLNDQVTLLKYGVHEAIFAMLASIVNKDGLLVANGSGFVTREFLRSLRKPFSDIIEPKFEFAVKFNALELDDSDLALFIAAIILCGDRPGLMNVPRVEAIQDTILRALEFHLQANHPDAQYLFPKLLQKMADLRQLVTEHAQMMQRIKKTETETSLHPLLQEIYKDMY
Summary of the method: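 Antagonist-mode qHTS using GeneBLAzer PPAR-delta-UAS-bla HEK293T cells; compound exposure 18 hrs at 37 C over a titration. Ratiometric CCF4 fluorescence at 460/530 nm; concentration-response points fitted to the Hill equation.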

[3] = target: Peroxisome proliferator-activated receptor gamma (Homo sapiens) (UniProt P37231); assay: qHTS assay for small molecule agonists of peroxisome proliferator-activated receptor gamma signaling (AID 588536; active = well fitted curve in the direction sought with a large enough effect in the signal ratio, with a control signal flat, not every such curve was filed as active; the % refers to the signal ratio;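 also: 0% = DMSO basal wells and 100% = rosiglitazone at 2 µM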)
Chain of Peroxisome proliferator-activated receptor gamma (Homo sapiens) (P37231 whole entry, looked up): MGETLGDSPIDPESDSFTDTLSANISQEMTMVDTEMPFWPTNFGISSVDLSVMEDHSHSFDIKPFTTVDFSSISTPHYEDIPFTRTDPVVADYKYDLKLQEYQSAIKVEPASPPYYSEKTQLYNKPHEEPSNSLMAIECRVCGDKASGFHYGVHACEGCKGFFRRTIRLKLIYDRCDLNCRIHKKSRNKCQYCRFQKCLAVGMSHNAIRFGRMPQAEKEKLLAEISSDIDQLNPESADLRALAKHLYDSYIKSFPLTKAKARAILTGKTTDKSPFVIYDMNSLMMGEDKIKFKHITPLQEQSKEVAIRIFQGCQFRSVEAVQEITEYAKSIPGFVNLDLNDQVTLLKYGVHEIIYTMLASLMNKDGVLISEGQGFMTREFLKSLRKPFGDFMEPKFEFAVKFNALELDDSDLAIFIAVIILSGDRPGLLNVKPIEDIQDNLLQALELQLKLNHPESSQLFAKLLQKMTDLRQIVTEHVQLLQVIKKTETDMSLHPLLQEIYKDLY
Summary of the method: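 Cells were plated and held 6–6.5 h at 37 C, then compounds were added as a titration series. After a further 16 h, CCF4 dye was loaded for 2 h at room temperature and emission at 460/530 nm recorded.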

[4] = qHTS assay for small molecule antagonists of retinoid X receptor alpha signaling (AID 588546; active = well fitted inhibition curve with a large enough effect in the signal ratio, with a control signal flat, not every such curve was filed as active; the % refers to the signal ratio;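 also: cells stimulated with 9-cis-retinoic acid as agonist; % is scaled to controls: 0 for no effect and ±100 for the full control effect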); details: HEK293T RXRa-UAS-bla, beta-lactamase ratio, antagonist mode; measured here: W530 green channel, cytotoxicity proxy
Summary of the method: (§1)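 Beta-lactamase reporter inhibition, read as CCF4 fluorescence ratio (ex 405, em 460/530 nm) after 2 h at RT. HEK293T UAS-bla cells, 2500/well, were stimulated with 9-cis-RA at 500 or 100 nM final alongside test compound for 18 h at 37 C.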

[5] = target: Retinoic acid receptor RXR-alpha (Homo sapiens) (UniProt P19793); assay: as above; details: HEK293T RXRa-UAS-bla, beta-lactamase ratio, antagonist mode
Chain of Retinoic acid receptor RXR-alpha (Homo sapiens) (P19793 whole entry, looked up): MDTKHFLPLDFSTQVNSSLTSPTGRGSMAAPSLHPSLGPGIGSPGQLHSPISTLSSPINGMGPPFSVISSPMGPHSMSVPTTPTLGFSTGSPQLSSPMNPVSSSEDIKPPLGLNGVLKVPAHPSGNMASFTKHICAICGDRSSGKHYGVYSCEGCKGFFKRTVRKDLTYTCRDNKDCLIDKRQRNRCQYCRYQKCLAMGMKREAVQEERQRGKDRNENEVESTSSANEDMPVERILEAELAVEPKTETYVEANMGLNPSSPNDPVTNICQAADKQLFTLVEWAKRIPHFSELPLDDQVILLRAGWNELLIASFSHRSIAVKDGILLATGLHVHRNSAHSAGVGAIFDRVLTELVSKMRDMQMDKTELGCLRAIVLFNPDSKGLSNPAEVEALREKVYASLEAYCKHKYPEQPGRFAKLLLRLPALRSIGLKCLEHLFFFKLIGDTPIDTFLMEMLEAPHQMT
Summary of the method: as §1

[6] = qHTS assay for environmental chemicals that activate the Aryl hydrocarbon Receptor (AhR) signaling pathway (AID 651777); details: 1A2-DRE human hepatoma cells, luciferase, 24 h; activation: stronger effect = higher value; also: % of control where 0% means no effect; nearly all actives have a fitted effect of over 15% in size
Summary of the method: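 Luminescence (One-Glo, 30 min, room temperature) reports AhR-driven luciferase in stably transfected human hepatoma cells bearing DRE and CYP1A2 promoter. Cells (1,200/well) were treated with compound for 24 hr at 37 C in qHTS format.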

[7] = target: Peroxisome proliferator-activated receptor alpha (Homo sapiens) (UniProt Q07869); assay: qHTS assay for small molecule agonists of the peroxisome proliferator-activated receptor alpha (PPARalpha) signaling pathway (AID 651778); details: PathHunter PPARalpha complementation, chemiluminescence, 6 h; max response: stronger effect = higher value; also: % of control where 0% means no effect
Chain of Peroxisome proliferator-activated receptor alpha (Homo sapiens) (Q07869 whole entry, looked up): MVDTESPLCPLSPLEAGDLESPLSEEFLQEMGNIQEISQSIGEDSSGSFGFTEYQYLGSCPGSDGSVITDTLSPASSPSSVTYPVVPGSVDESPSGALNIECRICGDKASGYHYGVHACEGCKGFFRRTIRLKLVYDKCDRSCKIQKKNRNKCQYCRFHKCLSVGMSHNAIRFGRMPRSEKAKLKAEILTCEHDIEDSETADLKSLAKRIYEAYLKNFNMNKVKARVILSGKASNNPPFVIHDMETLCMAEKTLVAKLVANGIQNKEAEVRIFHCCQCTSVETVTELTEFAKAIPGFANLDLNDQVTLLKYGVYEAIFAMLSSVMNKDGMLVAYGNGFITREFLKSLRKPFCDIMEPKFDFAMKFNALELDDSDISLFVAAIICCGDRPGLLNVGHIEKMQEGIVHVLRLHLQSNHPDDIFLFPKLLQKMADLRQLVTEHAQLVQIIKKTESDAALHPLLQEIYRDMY
Summary of the method: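 Chemiluminescence from complemented enzyme reported PPARalpha activation in cells after 6 hr of compound treatment at 37 C. The detection reagent was incubated for 60 min at room temperature, and compounds were scored as agonists.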

[8] = qHTS assay for small molecule agonists of the antioxidant response element (ARE) signaling pathway measured by Nrf2-dependant transcriptional activity (AID 720636; active = well fitted curve in the direction sought with a large enough effect in the repeat runs; an effect the other way counts as inactive or inconclusive; also: % of control where 0% means no effect)
Summary of the method: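 Nrf2-dependent transcription read as ONE-Glo luciferase signal from ARE-luc HepG2 reporter cells after 16 hr compound treatment at 37 C, 5% CO2, in assay medium with 1% dialyzed FBS.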

[9] = qHTS assay for small molecule agonists of the antioxidant response element (ARE) signaling pathway measured by Nrf2-dependant transcriptional activity - cell viability counter screen (AID 720653; active = well fitted curve in the direction sought with a large enough effect in the repeat runs; an effect the other way counts as inactive or inconclusive; also: % is scaled to controls: 0 for no effect and ±100 for the full control effect); details: ARE-bla HepG2 viability, CellTiter-Glo ATP luminescence, 16 h; max response: stronger effect = lower value
Summary of the method: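 Cytotoxicity counter screen: intracellular ATP quantified by CellTiter-Glo luminescence in the same ARE-bla HepG2 plates, after 16 h compound exposure and a 2 h beta-lactamase substrate step.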

[10] = qHTS assay for cell viability of HEK293 cells (AID 743288); details: ATP luminescence (CellTiter-Glo), 18 h; max response: stronger effect = lower value; also: % is scaled to controls: 0 for no effect and ±100 for the full control effect; nearly all actives have a fitted effect of over 50% in size
Summary of the method: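 Readout is luciferase-coupled ATP content (CellTiter-Glo luminescence, 30 min room temperature) as a measure of metabolically competent cells. Parental HEK293 cells were plated 5 h or more before compound addition, then treated 18 h at 37 C.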

[11] = target: Nuclear receptor subfamily 1 group I member 2 (Rattus norvegicus) (UniProt Q9R1A7); assay: qHTS assay for small molecule activators of the rat pregnane X receptor (rPXR) signaling pathway (AID 651751; call rule not given here; also: 0% is about no effect); details: rPXR reporter cells, luciferase (One-Glo), 24 h
Chain of Nuclear receptor subfamily 1 group I member 2 (Rattus norvegicus) (Q9R1A7 whole entry, looked up): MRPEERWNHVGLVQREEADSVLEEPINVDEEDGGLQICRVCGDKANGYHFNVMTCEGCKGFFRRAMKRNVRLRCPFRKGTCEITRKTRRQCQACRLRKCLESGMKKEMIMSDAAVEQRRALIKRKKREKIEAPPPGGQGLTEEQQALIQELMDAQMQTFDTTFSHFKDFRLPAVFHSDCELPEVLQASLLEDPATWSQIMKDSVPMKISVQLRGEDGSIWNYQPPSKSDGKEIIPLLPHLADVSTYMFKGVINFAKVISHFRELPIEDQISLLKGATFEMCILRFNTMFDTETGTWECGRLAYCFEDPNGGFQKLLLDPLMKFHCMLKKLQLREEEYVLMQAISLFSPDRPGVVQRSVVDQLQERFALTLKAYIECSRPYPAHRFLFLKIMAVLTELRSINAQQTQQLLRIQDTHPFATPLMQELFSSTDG

[12] = test system: CP203; assay: qHTS profiling for inhibitors of Plasmodium falciparum proliferation (AID 504749); also: nearly all actives have a fitted effect of over 60% in size; also: potency is read from the fitted curve at half-maximal effect; details: P. falciparum in erythrocytes, SYBR Green DNA, 72 h; series mostly up to 28.7 µM
Summary of the method: (§2)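 In a 72 h erythrocytic culture (37 C, humidified, 5% CO2) at 2.5% hematocrit and 0.3% starting parasitemia, compounds were tested; SYBR Green I in detergent lysis buffer stained parasite DNA overnight.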

[13] = test system: FAB9; assay: as above; details: P. falciparum in erythrocytes, SYBR Green DNA, 72 h; series mostly up to 28.7 µM
Summary of the method: as §2

[14] = test system: P93_24; assay: as above; details: P. falciparum in erythrocytes, SYBR Green DNA, 72 h; series mostly up to 28.7 µM
Summary of the method: as §2

[15] = test system: PC49; assay: as above; details: P. falciparum in erythrocytes, SYBR Green DNA, 72 h; series mostly up to 28.7 µM
Summary of the method: as §2

[16] = test system: TAB165; assay: as above; details: P. falciparum in erythrocytes, SYBR Green DNA, 72 h; series mostly up to 28.7 µM
Summary of the method: as §2

[17] = S16 Schwann cell PMP22 intronic element beta-lactamase assay (AID 624044; calls by dose curve;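 also: 0% = DMSO and -100% = potassium clavulanate positive control; nearly all actives have a fitted effect of over 15% in size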)
Summary of the method: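 Beta-lactamase reporter under a PMP22 intronic regulatory element in stable S16 rat Schwann cells; 24 h compound exposure. 460 nm blue signal normalized between DMSO (0%) and potassium clavulanate, with 535 nm FRET tracking viability; curves classed by r2 and response.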

[18] = test system: CP215; assay: qHTS profiling for inhibitors of Plasmodium falciparum proliferation (AID 504749); also: nearly all actives have a fitted effect of over 60% in size; also: potency is read from the fitted curve at half-maximal effect; details: P. falciparum in erythrocytes, SYBR Green DNA, 72 h; series mostly up to 28.7 µM
Summary of the method: as §2

[19] = test system: Dd2; assay: as above; details: P. falciparum in erythrocytes, SYBR Green DNA, 72 h; series mostly up to 28.7 µM
Summary of the method: as §2

[20] = target: ATP-dependent 6-phosphofructokinase (Trypanosoma brucei brucei) (UniProt O15648); assay: qHTS Assay to Find Inhibitors of T. brucei phosphofructokinase: hit validation (AID 492961);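 also: luminescence reports ADP formed as PFK phosphorylates fructose-6-phosphate with ATP; % is scaled to controls: 0 for no effect and ±100 for the full control effect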
Chain of ATP-dependent 6-phosphofructokinase (Trypanosoma brucei brucei) (O15648 whole entry, looked up): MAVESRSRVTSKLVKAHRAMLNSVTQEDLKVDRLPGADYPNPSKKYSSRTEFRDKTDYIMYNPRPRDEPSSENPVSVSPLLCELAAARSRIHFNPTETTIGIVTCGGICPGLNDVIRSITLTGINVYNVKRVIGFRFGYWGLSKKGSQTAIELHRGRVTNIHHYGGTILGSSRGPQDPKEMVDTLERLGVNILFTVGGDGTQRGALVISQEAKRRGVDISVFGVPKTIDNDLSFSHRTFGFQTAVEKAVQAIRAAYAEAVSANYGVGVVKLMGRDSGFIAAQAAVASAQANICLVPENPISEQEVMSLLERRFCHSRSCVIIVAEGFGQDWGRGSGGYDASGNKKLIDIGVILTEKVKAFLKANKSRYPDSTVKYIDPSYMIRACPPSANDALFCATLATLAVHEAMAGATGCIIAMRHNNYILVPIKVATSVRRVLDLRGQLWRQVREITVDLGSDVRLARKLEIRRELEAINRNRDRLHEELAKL
Summary of the method: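 ADP-Glo luminescence read-out of ADP formed by 1.25 nM PFK from 0.1 mM ATP and 0.5 mM F6P (TEA pH 8.0, 45 min, RT). Compounds titrated; activity normalized to no-enzyme and full-enzyme controls.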

c1ccc2scnc2c1
-9.8%: max response [4]
inactive: Potency [1] | Potency [2] | outcome [3] | max response [5] -2.82% | activation [6] -0.642% | max response [7] -3.74% | Potency [8] | max response [9] -3.11% | max response [10] 11.2% | max response [11] -1.2%

CCC(C)n1ncn(-c2ccc(N3CCN(c4ccc(OCC5COC(Cn6cncn6)(c6ccc(Cl)cc6Cl)O5)cc4)CC3)cc2)c1=O (stereo not drawn)
inactive: Potency [12] | Potency [13] | Potency [14] | Potency [15] | Potency [16]

O=S(=O)(O)c1ccccc1
5.99%: max response [4]
inactive: Potency [1] | Potency [2] | outcome [3] | max response [5] -0.701% | activation [6] -0.565% | max response [7] -0.704% | Potency [8] | max response [9] 11% | max response [10] 8.35% | max response [11] 2.35%

O=C(O)c1ccccc1C(c1ccc(O)cc1)c1ccc(O)cc1
inactive: Potency [1] | Potency [2] | outcome [3] | max response [5] 6.9% and 9.98% | activation [6] 2.69% and 0.36% | max response [7] 0.608% and -3.85% | Potency [8] | max response [9] -7.19% and 7.52% | max response [10] -11.1% and 2.2% | max response [11] 0.601% and -3.77%
-15.7% and -6.86%: max response [4]

O[C@@H]([C@H](O)[C@@H](O)CBr)[C@@H](O)CBr
-10.6%: max response [4]
inactive: Potency [1] | outcome [3] | max response [5] 12.2% | activation [6] 0.0467% | max response [7] -0.722% | Potency [8] | max response [9] 2.11% | max response [10] -10.9% | max response [11] 0.919%

CCC(C)CCCCC(=O)NC(CCN)C(=O)NC(C(=O)NC(CCN)C(=O)NC1CCNC(=O)C(C(C)O)NC(=O)C(CCN)NC(=O)C(CCN)NC(=O)C(CC(C)C)NC(=O)C(Cc2ccccc2)NC(=O)C(CCN)NC1=O)C(C)O (stereo not drawn) ({Octanoyl(6-Me)}-[Dab]T[Dab][Dab][Dab]FL[Dab][Dab]T; lactam 4-C; configuration not given here)
inactive: Potency [17] | Potency [12] | Potency [18] | Potency [19] | Potency [13] | Potency [15]

CC(C)CN(C[C@@H](O)[C@H](Cc1ccccc1)NC(=O)O[C@H]1CCOC1)S(=O)(=O)c1ccc(N)cc1
inactive: outcome [20] | Potency [17] | Potency [18] | Potency [19] | Potency [13] | Potency [15] | Potency [16]

CC(=O)O[C@@]12CO[C@@H]1C[C@H](O)[C@@]1(C)C(=O)[C@H](O)C3=C(C)[C@@H](OC(=O)C(O)[C@@H](NC(=O)OC(C)(C)C)c4ccccc4)C[C@@](O)([C@@H](OC(=O)c4ccccc4)[C@H]21)C3(C)C (stereo partly drawn)
active: Potency [12] 53.6 nM | Potency [18] 67.5 nM | Potency [19] 10 nM | Potency [14] 56.2 nM | Potency [16] 141 nM
inactive: outcome [20]

CO[C@@H]1[C@@H](OC2OC(C)C(OC3CC(C)(O)C(OC(=O)CC(C)C)C(C)O3)C(N(C)C)C2O)[C@@H](CC=O)C[C@@H](C)C(=O)/C=C\C2O[C@H]2C[C@@H](C)OC(=O)C[C@H]1OC(C)=O (stereo partly drawn)
active: Potency [19] 891 nM | Potency [14] 8910 nM
inactive: outcome [20] | Potency [17] | Potency [13] | Potency [15]
